Experiment in all cases: NCI-60 one-dose screen, 48 h (100 = growth as untreated, 0 = no growth, -100 = all killed)
Holding throughout (conditions): 10 µM unless noted

Test [1] has as its system HCT-15 colon.
In test [2] the test system is HT29 colon.
In test [3] the test system is SNB-75 CNS.
Test [4] relates to SNB-19 CNS.
The subject of test [5] is U251 CNS.
Test [6] concerns PC-3 prostate.
Test [7] concerns SK-MEL-5 melanoma.
Test [8] concerns UACC-62 melanoma.
For test [9], the system named is LOX IMVI melanoma.
In test [10] the test system is SK-MEL-28 melanoma.
For test [11], the system named is SK-MEL-2 melanoma.
The subject of test [12] is EKVX NSCLC.
In test [13] the test system is SN12C renal.
In test [14] the test system is UO-31 renal.
The test system of test [15] is TK-10 renal.
Test [16] deals with ACHN renal.
The subject of test [17] is CAKI-1 renal.
For test [18], the system named is A498 renal.
Test [19] concerns CCRF-CEM leukemia.
The subject of test [20] is MOLT-4 leukemia.

From PubChem BioAssay (NCI) come the findings set out here.

Compounds without any hit were thinned out: in the full panel of roughly 83,000, 20% have a hit.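 Assay: single dose, 48 h. Readout: percent growth (0 = no net growth; negative = cell death). Active: <10.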 A number with no mark means an inactive call. Active and inactive are the calls of the source.

On to `CC(C)=CCC[C@](C)(O)[C@H]1CC[C@]2(C)[C@@H]1CC[C@@H]1[C@@]3(C)C/C(=C/c4ccccc4)C(=O)C(C)(C)[C@@H]3CC[C@]12C`, for which the growth in [1] was 93.6%; in test [2], 99.9%; in test [3] it was 67.2%; in test [4] it was 88%; in test [5], 85.8%; in [6], 79.6%. The growth in [7] was 98.7%; in test [8] it was 88.2%; in test [9] it was 93.4%; in [10], 104%; in [11], 98.3%; in test [12], 96.4%. Moreover, the growth in test [13] was 91%; in test [14], 66.7%; in test [15], 63.8%; in [16] it was 96.3%; in test [17] it was 53.7%; in test [18] it was 85.6%. Further, the growth in test [19] is 87.8%.

`CCOC(=O)CC1CSC(N/N=C/c2ccc(-n3cccn3)cc2)=N1` (centres undefined): the growth was 104% in test [1]; 99.3% in [2]; 101% in test [3]; 98.9% in [4]; 96.9% in [5]; 99.6% in test [6]. The growth is 98.1% in test [7]; 92.5% in test [8]; 97.4% in test [9]; 111% in test [10]; 113% in test [11]; 108% in test [12]. The growth was 100% in test [13]; 90.9% in test [14]; 108% in test [15]; 109% in [16]; 102% in test [17]; 97.8% in test [18]. The results for the growth in [19] and in test [20] were 94.1% and 97.3%, respectively.

`Cc1nc2sccn2c1-c1nc2sccn2c1/C=C1/C(=O)Nc2ccccc21`: the growth in test [1] was 29.4%; in [2], 0.756% (active); in test [3], 15.2%; in test [4], 31.5%; in test [5] it was 24.6%; in [6] it was 28.7%. The growth in [7] is 20.5%; in [8], 33.6%; in test [9], 36.3%; in test [10], 45.3%; in [11], 61%; in [12] it was 56.6%. Further, the growth was 65.6% in [13]; 39.6% in [14]; 70.9% in test [15]; 41.5% in [16]; 2.29% (active) in test [17]; 5.72% (active) in test [18]. Besides, in [19], the growth is 35%.

On to `O=C1CC(=O)OC(c2ccc([N+](=O)[O-])cc2)O1`, for which the growth was -48.8% (active) in test [1]; -39.5% (active) in test [2]; 9.16% (active) in test [3]; 55.2% in [4]; 4.05% (active) in test [5]; 37% in [6]. Besides, the growth in test [7] is 18.4%; in [8], -72.2% (active); in test [9], -84.5% (active); in test [10] it was -17.3% (active); in test [11] it was -40.2% (active); in test [12], 47.8%. In addition, the growth in test [13] was -37.6% (active); in [14], -88.2% (active); in [15], -15.5% (active); in [16], -76.2% (active); in test [17] it was -45.7% (active); in [18], 104%. Moreover, the growth in test [19] was 15.3%.

Turning to `O=C(CSc1nc2ccccc2[nH]1)NCc1ccccc1`, the growth is 105% in [1]; 99.4% in test [2]; 74.5% in [3]; 97.8% in test [4]; 106% in test [5]; 98.8% in test [6]. The growth in test [7] was 102%; in test [8], 95.2%; in test [9], 98.3%; in [10] it was 102%; in test [11], 120%; in [12] it was 101%. Besides, the growth in test [13] was 95.8%; in test [14] it was 83.6%; in test [15] it was 4.87% (active); in test [16], 95.4%; in test [17], 82.1%; in [18], 105%. In addition, the growth in test [19] is 103%.

On to `Cn1cc(-c2nc(-c3c[nH]c4c(Cl)nccc34)cs2)c2cc(F)ccc21`, for which the growth in test [1] was 99.2%; in [2], 87.8%; in test [3], 107%; in [4], 98%; in [5], 85.8%; in test [6] it was 92.9%. In addition, the growth in test [7] is 94.5%; in test [8], 97.5%; in [9], 109%; in test [10], 112%; in test [11] it was 95.6%; in [12] it was 94.2%. Further, the growth in [13] is 98.6%; in test [14] it was 103%; in test [15] it was 95%; in test [16], 114%; in test [17], 99.2%; in test [18], 83.2%. The growth in test [19] is 97.8%.

For `Cn1cc(-c2csc(-c3c[nH]c4ccccc34)n2)c2ccnc(Cl)c21`, the growth in [1] is -8.86% (active); in test [2] it was 27.9%; in [3], 77.7%; in test [4] it was 94%; in [5] it was 48.6%; in [6], 56%. Further, the growth in [7] is 50%; in test [8], 84.9%; in test [9] it was 82.6%; in [10], 85.1%; in [11] it was 94.4%; in test [12], 79.6%. Also, the growth is 76.5% in [13]; 49.3% in test [14]; 77.4% in [15]; 54.2% in [16]; 66.1% in test [17]; 53.8% in [18]. In test [19], the growth is 57.4%.
